We go through four molecules from PubChem BioAssay.

SMILES strings stand for the structures. Activity calls are given as the source filed them.

A short description of test [1]: compound effects on differentiated 3T3-L1 adipocyte viability – cell-based, 3T3-L1 adipocytes, calcein-AM fluorescence, 48 h, basal, profiling panel (AID 1163). The conditions noted are these: 3T3-L1 adipocytes viability, higher = more signal.
Test [2] in a line: compound effects on hepatocellular carcinoma cell viability – HepG2, calcein-AM fluorescence, 48 h, basal, profiling panel (AID 1164). To be noted: higher = more signal.
A short description of test [3]: compound effects on multiple myeloma cell viability – MM1S, calcein-AM fluorescence, 48 h, basal, profiling panel (AID 1165).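 Further: viability of MM1S multiple myeloma cells under basal unstimulated conditions.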 To be noted: higher = more signal.
A short description of test [4]: calcein-AM signal in unstimulated myeloma cells – cell-based, calcein-AM fluorescence, 48 h, PK04 Diversity Set, profiling panel (AID 1166).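 Further: cells grown under basal conditions without added stimulus.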 To be noted: RPMI8226 myeloma viability, higher = more signal.
Test [5] is described as follows: JC-1 mitochondrial signal, unstimulated HepG2 cells – cell-based, JC-1 fluorescence, 24 h, 100 nL compound, profiling panel (AID 1167). The conditions noted are these: HepG2 mitochondrial potential, higher = more signal.
Test [6] is described as follows: JC-1 mitochondrial signal, unstimulated adipocytes – cell-based, JC-1 fluorescence, 3T3-L1 adipocytes, 24 h, 100 nL compound, profiling panel (AID 1168). To be noted: JC-1 mitochondrial fluorescence, higher = more signal, called active from +8 up or from −8 down.
Test [7] can be described thus: JC-1 mitochondrial signal, unstimulated myeloma cells – cell-based, JC-1 fluorescence, RPMI8226, 24 h, 100 nL compound, profiling panel (AID 1169). The conditions noted are these: JC-1 mitochondrial potential fluorescence, higher = more signal.
The nature of test [8]: JC-1 mitochondrial signal, unstimulated MM1S myeloma – cell-based, JC-1 fluorescence, 24 h, 100 nL compound, profiling panel (AID 1170). The conditions noted are these: MM1S mitochondrial potential, higher = more signal.
Test [9] is described as follows: resazurin metabolic signal in A549 cells – cell-based, resazurin fluorescence, 24 h, PK04 Diversity Set, profiling panel (AID 1171). To be noted: A549 viability, higher = more signal, called active from +8 up or from −8 down. On the technique in general: Alamar Blue is a resazurin reagent that responds to reducing activity.
A short description of test [10]: resazurin metabolic signal in HepG2 cells – cell-based, resazurin fluorescence, 24 h, PK04 Diversity Set, profiling panel (AID 1172). To be noted: HepG2 viability, higher = more signal.
Test [11] can be described thus: budding yeast growth changes without added modifier – OD600, strain BY4716, 24 h, basal condition, primary screen (AID 1173). To be noted: S. cerevisiae BY4716 growth, OD600, 24 h; higher = more signal, called active from +8 up or from −8 down.
A short description of test [12]: viability profiling in MM1S myeloma cells – cell-based, resazurin fluorescence, basal, 24 h, PK04 Diversity Set, profiling panel (AID 1174). The conditions noted are these: higher = more signal, called active from +8 up or from −8 down.
Test [13] addresses Dihydroorotate dehydrogenase (quinone), mitochondrial (Plasmodium falciparum (isolate 3D7)) (UniProt Q08210). The test can be described thus: inhibition of P. falciparum DHODH – biochemical, C-terminal His tag, absorbance 600 nm, primary screen (AID 1175).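 Further: recombinant parasite enzyme with a five histidine tag at its C terminus.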 To be noted: PfDHODH enzyme, DCIP absorbance 600 nm; higher = more signal, called active from +8 up or from −8 down.
Test [14] can be described thus: growth modulation of vineyard yeast isolate – strain RM11-1a, OD600, basal, 24 h, primary screen (AID 1177).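 Further: cultures grown under basal conditions with no added stressor.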 To be noted: S. cerevisiae RM11-1a growth, OD600, 24 h; higher = more signal, called active from +8 up or from −8 down.
The nature of test [15]: growth of efflux-deficient E. coli DRC39 – strain DRC39, OD650, 24 h, E. coli filamentation inducers, primary screen (AID 1178).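 Further: growth measured as culture turbidity by optical density at 650 nm.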 The conditions noted are these: E. coli DRC39 acrAB, higher = more signal, called active from +8 up or from −8 down.
The nature of test [16]: growth of efflux-deficient E. coli DRC39 – strain DRC39, OD650, 48 h, E. coli filamentation inducers, primary screen (AID 1179).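 Further: screen aims at cell division blockers that make cells filament.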 To be noted: E. coli DRC39 delta-acrAB growth, higher = more signal, called active from +8 up or from −8 down.
Test [17] can be described thus: viability profiling in RPMI8226 myeloma cells – cell-based, resazurin fluorescence, basal, 24 h, PK04 Diversity Set, profiling panel (AID 1180).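 Further: RPMI8826 multiple myeloma cell line at 5000 cells per well.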 The conditions noted are these: higher = more signal.
Test [18] deals with E3 ubiquitin-protein ligase XIAP (Homo sapiens) (UniProt P98170). Put plainly: small molecules binding XIAP protein – biophysical, small-molecule microarray, fluorescence 635 nm, primary screen (AID 1181).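 Further: score merges 667 nm emission and signal to noise over triplicate slides.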 The conditions noted are these: higher = more signal.
For test [19], the system named is XIP peptide (Xip251-270) binding. Put plainly: XIP fragment 251-270 binding compounds – biochemical, small-molecule microarray, fluorescence 635/667 nm, 0.1 µg/mL protein, primary screen (AID 1182). To be noted: fluorescent protein binding, 635 nm, higher = more signal, called active from +8 up or from −8 down.
A further test concerns XIP peptide (Xip251-270). Put plainly: compounds binding XIP fragment 251-270 – biochemical, small-molecule microarray, fluorescence 635/667 nm, 0.5 µg/mL protein, primary screen (AID 1183). The conditions noted are these: fluorescence 635 nm, higher = more signal.

Sequence of Dihydroorotate dehydrogenase (quinone), mitochondrial (Plasmodium falciparum (isolate 3D7)) (Q08210 whole entry, looked up): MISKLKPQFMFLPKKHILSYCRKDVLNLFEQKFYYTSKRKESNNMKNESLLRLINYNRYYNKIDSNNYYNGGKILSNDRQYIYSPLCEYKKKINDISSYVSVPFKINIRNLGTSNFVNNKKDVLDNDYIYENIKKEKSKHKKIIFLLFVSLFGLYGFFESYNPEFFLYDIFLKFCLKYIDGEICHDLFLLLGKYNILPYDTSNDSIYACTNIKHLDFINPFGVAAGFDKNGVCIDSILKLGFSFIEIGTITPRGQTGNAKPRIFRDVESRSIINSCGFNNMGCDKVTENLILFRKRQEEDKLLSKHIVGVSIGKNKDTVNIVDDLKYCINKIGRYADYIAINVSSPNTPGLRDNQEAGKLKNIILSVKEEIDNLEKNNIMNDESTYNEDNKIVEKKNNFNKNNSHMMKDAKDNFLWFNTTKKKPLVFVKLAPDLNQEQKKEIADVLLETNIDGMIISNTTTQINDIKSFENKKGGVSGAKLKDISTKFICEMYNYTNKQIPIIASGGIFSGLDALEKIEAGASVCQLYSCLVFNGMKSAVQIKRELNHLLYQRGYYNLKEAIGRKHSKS
Sequence of E3 ubiquitin-protein ligase XIAP (Homo sapiens) (P98170 whole entry, looked up, the tested form may be a part): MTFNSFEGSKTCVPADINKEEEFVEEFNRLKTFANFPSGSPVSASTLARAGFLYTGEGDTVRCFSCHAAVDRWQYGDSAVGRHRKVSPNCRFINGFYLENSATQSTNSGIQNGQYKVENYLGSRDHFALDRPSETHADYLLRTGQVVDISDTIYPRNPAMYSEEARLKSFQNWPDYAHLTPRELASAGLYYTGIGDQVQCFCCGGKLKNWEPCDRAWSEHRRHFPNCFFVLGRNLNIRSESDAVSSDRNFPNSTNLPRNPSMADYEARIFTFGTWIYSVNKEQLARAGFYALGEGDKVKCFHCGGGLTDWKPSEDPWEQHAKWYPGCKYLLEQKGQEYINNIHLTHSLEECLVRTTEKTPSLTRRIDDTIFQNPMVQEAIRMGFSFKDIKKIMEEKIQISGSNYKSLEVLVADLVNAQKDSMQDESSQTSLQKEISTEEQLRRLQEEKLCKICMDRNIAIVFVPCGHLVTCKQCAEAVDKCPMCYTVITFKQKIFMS

`O=C1c2ccccc2[C@@]2(Cc3ccccc3N(CC(F)(F)F)C2=O)[C@H](c2ccc(CO)cc2)N1Cc1ccccc1C(F)(F)F`: the z-score in test [1] was 0.559; in [2], -0.167; in [3] it was 0.733; in [4], -1.08; in test [5] it was 0.288; in test [6] it was 1.05 (inactive). Moreover, the z-score is 0.753 in test [7]; 0.197 in test [8]; -0.203 (inactive) in test [9]; 0.528 in test [10]; -0.829 (inactive) in [11]; 1.02 (inactive) in test [12]. Further, the z-score was -0.49 (inactive) in test [14], -0.136 (inactive) in test [15], -0.344 (inactive) in test [16] and 1.05 in test [17]. The composite z-score was -3.56 (inactive) in test [13], -0.0446 in test [18], -0.765 (inactive) in test [19] and -1.23 with XIP peptide (Xip251-270).

Consider `O=C1O[C@H](c2ccccc2)[C@H](c2ccccc2)N2[C@H]1[C@@H](C(=O)Nc1nc3ccccc3s1)[C@]1(C(=O)Nc3ccc(C#CCCO)cc31)[C@H]2c1ccccc1OCCO`, for which the z-score in test [1] is 1.87; in [2], 0.383; in test [3], -1; in [4] it was -0.198; in test [5] it was -2.75; in test [6], 1.18 (inactive). For the same molecule, the z-score in test [7] was -0.8; in test [8], -1.16; in test [9], 0.411 (inactive); in test [10] it was 0.253; in test [11] it was 0.243 (inactive); in test [12], 0.228 (inactive). For the same molecule, the z-score in test [14] was 1.07 (inactive); in test [15], 0.381 (inactive); in test [16] it was 0.391 (inactive); in test [17] it was -0.914. Moreover, the composite z-score is -0.244 (inactive) in test [13], 0.15 in test [18], 1.52 (inactive) in test [19] and 0.732 in the test on XIP peptide (Xip251-270).

For the molecule `COCCCNC(=O)[C@@]1(Cc2ccccc2CN=[N+]=[N-])COC(c2ccc(OCCCO)cc2)=N1`, the z-score in test [1] is 1.08; in [2], 0.501; in [3], -2.46; in [4] it was -0.77; in test [5] it was 0.287; in test [6], 1.33 (inactive). Also, the z-score in test [7] was -0.724; in test [8] it was -0.376; in test [9], 0.616 (inactive); in test [10], 1.8; in [11], -1.66 (inactive); in [12], 0.0645 (inactive). Further, the z-score was 0.493 (inactive) in test [14], 2 (inactive) in test [15], 1.61 (inactive) in [16] and 0.693 in test [17]. For the same molecule, the composite z-score in test [13] was -0.49 (inactive); in [18], -0.0525; in test [19], 1.94 (inactive); with XIP peptide (Xip251-270), 0.866.

For `C[N+](C)(C)CCCC[C@@H]1NC(=O)[C@@H]2C[C@H](C(=O)NCCCCCNC(=O)CS)[C@H](c3ccc(O)cc3)N2C1=O`, the z-score was 1.09 in test [1]; -0.792 in test [2]; -0.982 in test [3]; 0.027 in test [4]; 2 in [5]; 0.385 (inactive) in test [6]. Also, the z-score in [7] is 0.289; in test [8] it was -0.336; in test [9], 1.09 (inactive); in test [10], -0.122; in test [11] it was -1.15 (inactive); in test [12], 0.941 (inactive). Also, the z-score was -1.36 (inactive) in [14], 0.513 (inactive) in [15], 0.355 (inactive) in test [16] and 1.55 in [17]. Moreover, the composite z-score is -1.15 (inactive) in test [13], 0.0471 in test [18], 0.609 (inactive) in [19] and 0.184 in the test with XIP peptide (Xip251-270).
